The list is not random: actives were taken first. Their share in the collection is about 11%.
HPGD block = qHTS Assay for Inhibitors of HPGD (15-Hydroxyprostaglandin Dehydrogenase) | purified HPGD, NADH fluorescence kinetic, PGE2 substrate | Potency, µM, actives largely listed as inhibitors | hit rate 4.3% among 150,000; active means well fitted inhibition curve with a large enough effect, not every such curve was filed as active; inconclusive means small, poorly fitted or top-dose-only effect, or another doubt; inactive means no such curve, though single readings can be large or run the other way
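NADH formation kinetics: reaction with 30 uM PGE2 and 1 mM NAD+ (final), 20 nM enzyme, Tris-HCl pH 8 with Tween 20, after 15 min compound preincubation at room temperature. Fluorescence change, last versus first of five reads.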
PNC assembly inh = High Content Assay for Compounds that inhibit the Assembly of the Perinucleolar Compartment; hit rate 3.1% among 140,000; AID 2417, 2010; PC3M PTB-GFP, PNC prevalence imaging, 16 h; hits give low values; activity change (PNC), negative = inhibition, % at 10 µM;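 active means readout at or below -70, meaning at least 70% loss of cells showing the perinucleolar compartment, a nuclear body marking cancer cells; inconclusive means readout between -30 and a set limit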
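Compounds are pinned in duplicate onto adhered PC3M cells stably expressing GFP-tagged PTB and incubated 16 h at 37 C. Cells are then fixed, nuclei stained with Hoechst, and PNC-positive cells counted.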
ALDH1A1 inh-1 = qHTS Assay for Inhibitors of Aldehyde Dehydrogenase 1 (ALDH1A1) | Aldehyde dehydrogenase 1A1 (Homo sapiens), P00352 | Purified ALDH1A1, NADH fluorescence, propionaldehyde substrate | Potency, µM (highest dose often 75.3 µM), actives largely listed as inhibitors | hit rate 7.3% among 220,000 | AID 1030, 2008; active means well fitted inhibition curve with a large enough effect, not every such curve was filed as active; inconclusive means small, poorly fitted or top-dose-only effect, or another doubt; inactive means no such curve, though single readings can be large or run the other way
Target sequence (P00352 whole entry, looked up): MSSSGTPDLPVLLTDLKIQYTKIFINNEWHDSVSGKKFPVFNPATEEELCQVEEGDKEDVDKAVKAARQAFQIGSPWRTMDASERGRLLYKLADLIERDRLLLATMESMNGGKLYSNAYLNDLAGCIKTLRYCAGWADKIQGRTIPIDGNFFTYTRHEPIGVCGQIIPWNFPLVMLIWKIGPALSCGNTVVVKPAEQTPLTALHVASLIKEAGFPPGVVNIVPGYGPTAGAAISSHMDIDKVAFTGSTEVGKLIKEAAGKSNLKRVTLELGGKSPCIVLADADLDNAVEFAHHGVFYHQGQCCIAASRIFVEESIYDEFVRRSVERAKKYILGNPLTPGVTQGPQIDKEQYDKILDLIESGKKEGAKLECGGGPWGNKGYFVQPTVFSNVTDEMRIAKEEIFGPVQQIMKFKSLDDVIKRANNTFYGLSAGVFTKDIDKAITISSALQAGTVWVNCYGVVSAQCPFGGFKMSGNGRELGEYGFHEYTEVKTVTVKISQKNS
IMPase cell inh = qHTS Assay for Identifying the Cell-Membrane Permeable IMPase Inhibitors | 120,000 tested, under 10 active | AID 901, 2007 | CHO-M1 cells, IP1 accumulation, HTRF TR-FRET ratio | inhibition (IP1 accumulation), % at 46.1 µM; active means well fitted curve in the direction sought with a large enough effect in the signal ratio, not every such curve was filed as active; inconclusive means small, poorly fitted or top-dose-only effect, or a change in a side signal; inactive means no such curve, though single readings can be large or run the other way; the % refers to the signal ratio;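 further: cells stimulated with carbachol in lithium chloride buffer; higher means more IMPase inhibition seen as more IP1 and lower FRET ratio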
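In this qHTS, compounds (final up to 46 uM) act on CHO-M1 cells that are then activated through the M1 receptor with carbachol, in pH 7.4 buffer containing 50 mM LiCl, for 30 min. IP1 accumulation is quantified by the IP-One immunoassay.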
ALOX12 inhib = qHTS Assay for Inhibitors of 12-hLO (12-human lipoxygenase). Polyunsaturated fatty acid lipoxygenase ALOX12 (Homo sapiens), P18054. purified 12-hLO, xylenol orange hydroperoxide absorbance. Potency, µM (highest dose often 57.1 µM), actives largely listed as inhibitors. hit rate 0.12% among 150,000. AID 1452, 2008; active means well fitted curve in the direction sought with a large enough effect; inconclusive means small, poorly fitted or top-dose-only effect, or another doubt; inactive means no such curve, though single readings can be large; an effect the other way counts as inactive or inconclusive; further: nearly all actives have a fitted effect of over 55% in size
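Purified human 12hLO (150 nM), preincubated 15 min with compound, then 40 uM arachidonic acid for 30 min, room temperature, Hepes pH 7.0 with 0.01% Triton X-100. Hydroperoxide detected by ferrous iron/xylenol orange; 573/405 nm absorbance ratio gives reaction progress.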
IMPase Li inh = qHTS Assay for Identifying the Cell-Membrane Permeable IMPase Inhibitors: Potentiation with Lithium | CHO-M1 cells, IP1 TR-FRET (IP-One), carbachol + lithium | hit rate 0.35% among 210,000 | AID 1457, 2008 | Potency, µM (doses to about 59.4 µM), usual class: inhibitors; active means well fitted curve in the direction sought with a large enough effect; inconclusive means small, poorly fitted or top-dose-only effect, or another doubt; inactive means no such curve, though single readings can be large; an effect the other way counts as inactive or inconclusive;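 further: IP1 builds up when IMPase is blocked and the TR-FRET signal falls; nearly all actives have a fitted effect of over 50% in size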
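Concentration–response in CHO-M1 cells, lithium-potentiated; 30 min at 37C. IP1 detected by competitive TR-FRET after 10 min lysis at RT. Hill-fitted AC50.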
HPGD inh cf = Confirmation qHTS Assay for Inhibitors of HPGD (15-Hydroxyprostaglandin Dehydrogenase); Potency, µM (doses to about 57.1 µM), most hits filed as inhibitors; hit rate 90% among 90; recombinant HPGD, NADH fluorescence, PGE2 substrate; shares compounds with HPGD block
ALDH1A1 inh-2 = Inhibitors of Aldehyde Dehydrogenase 1 (ALDH1A1): Followup Confirmation and Counterscreen | shares compounds with ALDH1A1 inh-1 | purified ALDH1A1, NADH fluorescence, propionaldehyde/NAD+ | Potency, µM (titrated, usually from 57.1 µM), actives largely listed as inhibitors | hit rate 90% among 90 | AID 493210, 2011
Of the large screens only hits and unclear results are named; the others gave an inactive call (follow-up assays come after a bar, where shown). Unless noted, the call rests on the fitted dose curve.

C=CCNC(=O)N1CCc2nc(CCCC)c3c(c2C1)CO[C@@H](C)C3	none (no result: PNC assembly inh, IMPase cell inh)
COC1=C(OC)C(=O)C(C/C=C(\C)CC/C=C(\C)CC/C=C(\C)CC/C=C(\C)CC/C=C(\C)CC/C=C(\C)CC/C=C(\C)CC/C=C(\C)CC/C=C(\C)CCC=C(C)C)=C(C)C1=O	none (no result: PNC assembly inh, IMPase cell inh)
Cc1ccc(S(=O)(=O)N(C)c2ccc(C(=O)N3CCC(C(N)=O)CC3)cc2)cc1	HPGD block 28µM | HPGD inh cf inconclusive
Cc1ccc(CCNC(=O)C2CCC(CNc3c(N4CCC(C)CC4)c(=O)c3=O)CC2)cc1 (stereo unspecified)	HPGD block inconclusive (no result: IMPase cell inh) | HPGD inh cf 14µM
O=C(c1ccc(COc2ccccc2Br)cc1)N1CCCCC1	HPGD block 0.045µM, ALDH1A1 inh-1 inconclusive | HPGD inh cf 0.089µM
CN(C)C(=O)c1ccc(-c2nc(Nc3ccncc3)c3ccccc3n2)cc1	HPGD block 0.16µM (no result: PNC assembly inh, IMPase cell inh) | HPGD inh cf 0.11µM
COc1cc(C(=O)Nc2sc3c(c2C#N)CCCC3)c(Br)c(OC)c1OC	none (no result: HPGD block, PNC assembly inh, ALDH1A1 inh-1, ALOX12 inhib, IMPase Li inh)
CCN(CC)C(=O)c1sc2nc(-c3cccs3)cc(-c3ccc(Cl)cc3)c2c1N	HPGD block 6.3µM, ALDH1A1 inh-1 inconclusive, IMPase cell inh inconclusive, IMPase Li inh inconclusive | HPGD inh cf 10µM
Cc1oc(-c2cccc(Cl)c2)nc1CSc1nc2c(c(=O)[nH]1)CCC2	HPGD block 0.56µM (no result: IMPase cell inh) | HPGD inh cf 1.3µM
Cc1ccc(NS(=O)(=O)c2cc(C(=O)N3CCc4ccccc4C3)ccc2Cl)cc1	none | HPGD inh cf inactive
CCCc1nn(-c2ccccc2)c2c1C(c1cccs1)C(C#N)=C(N)O2 (stereo unspecified)	none
Cc1ccccc1C(=O)N1CCc2ccccc2C1	HPGD block 0.63µM, ALDH1A1 inh-1 inconclusive | HPGD inh cf 2.5µM
CC(C(=O)Nc1cccc(S(=O)(=O)N2CCOCC2)c1)N1CCN(C/C=C/c2ccccc2)CC1 (stereo unspecified)	none (no result: HPGD block, PNC assembly inh, IMPase cell inh, ALOX12 inhib)
CCNc1ncc2nc(-c3ccccc3)c(=O)n(CCc3ccccc3)c2n1	HPGD block inconclusive, ALDH1A1 inh-1 inconclusive (no result: PNC assembly inh, IMPase cell inh)
CCc1cccc2c(C(=O)CSc3nncn3-c3ccccc3OC)c[nH]c12	none
COc1ccc(S(=O)(=O)Nc2cc(Sc3ncn[nH]3)c(O)c3ccccc23)cc1	HPGD block 1.1µM, ALDH1A1 inh-1 inconclusive, ALOX12 inhib inconclusive | HPGD inh cf 0.35µM
COc1ccc(C)cc1NC(=O)CN1CCN(S(=O)(=O)c2ccc(Cl)cc2)CC1	ALDH1A1 inh-1 0.32µM | ALDH1A1 inh-2 0.14µM
COCCN(C(=O)CSc1ncc(C(F)(F)F)cc1Cl)c1c(N)n(Cc2ccccc2)c(=O)[nH]c1=O	none (no result: HPGD block, PNC assembly inh, IMPase cell inh, ALOX12 inhib)
O=C1ON=C(c2ccccc2)/C1=C/c1ccc(-c2ccccc2[N+](=O)[O-])o1	HPGD block 1.6µM, ALDH1A1 inh-1 10µM (no result: IMPase cell inh) | HPGD inh cf 0.45µM
O=S(=O)(c1ccccc1)c1nc(-c2cccc(Cl)c2)oc1N1CCOCC1	none (no result: HPGD block, PNC assembly inh, ALDH1A1 inh-1, ALOX12 inhib, IMPase Li inh)
NC(=S)NCCC[C@H](N)C(=O)O	ALDH1A1 inh-1 inconclusive (no result: HPGD block, PNC assembly inh, IMPase cell inh, ALOX12 inhib)
O[C@@H](c1cc([C@@]23C[C@H]4CC[C@@H]2C[C@H](C4)C3)nc2c(Cl)cc(Cl)cc12)[C@@H]1CCCCN1	none (no result: HPGD block, PNC assembly inh, ALDH1A1 inh-1, IMPase cell inh, IMPase Li inh)
COc1ccccc1NC(=O)c1sc2nc(Cc3ccccc3)cc(C(F)(F)F)c2c1N	none | HPGD inh cf inactive

High-throughput results: PubChem, National Center for Advancing Translational Sciences (NCATS)
